This is part of a sample that, as a whole, favours compounds with a hit. Of some 79,000 tested, about 15% had one in any assay. Rule as the data show it: active = growth inhibition above about 70%; inactive = the rest.
Columns and labels:
[1] = NCI Yeast Anticancer Drug Screen. Data for the rad50 strain (AID 155);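 also: 0% = growth of vehicle-only cultures of the same strain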; settings: S. cerevisiae rad50 strain growth inhibition; at 50.0 µM; stronger effect = higher value
In short: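 A DNA repair-deficient yeast mutant serves as the test organism; compound-induced growth inhibition is calculated against vehicle-treated cells.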

[2] = NCI Yeast Anticancer Drug Screen. Data for the mec2-1 strain (AID 157); settings: S. cerevisiae mec2-1 strain, at 50.0 µM, stronger effect = higher value
In short: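 Each compound was tested on mec2-1 yeast, a strain altered in DNA damage repair or cell cycle control. Growth inhibition is reported relative to vehicle.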

[3] = NCI Yeast Anticancer Drug Screen. Data for the sgs1 mgt1 strain (AID 161);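 also: 0% = growth of cultures given vehicle only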; settings: S. cerevisiae sgs1 mgt1 strain, at 50.0 µM, stronger effect = higher value
In short: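 Read-out: growth inhibition vs vehicle controls. Cells: mutant yeast strain deficient in DNA damage repair.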

[4] = NCI Yeast Anticancer Drug Screen. Data for the cln2 rad14 strain (AID 165);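 also: 0% = growth equal to vehicle treated cultures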; settings: S. cerevisiae cln2 rad14 strain, at 50.0 µM, stronger effect = higher value
In short: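 Test compounds were added to cln2 rad14 yeast cultures; inhibition of growth was then determined by comparison with vehicle treatment.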

[5] = NCI Yeast Anticancer Drug Screen. Data for the bub3 strain (AID 167); settings: S. cerevisiae bub3 mutant strain, at 50.0 µM, stronger effect = higher value
In short: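 Inhibition values come from growth of compound-treated mutant yeast normalised to vehicle-treated controls.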

[6] = NCI Yeast Anticancer Drug Screen. Data for the mlh1 rad18 strain (AID 175); settings: S. cerevisiae mlh1 rad18 strain growth inhibition; at 50.0 µM; stronger effect = higher value
In short: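 Inhibition values reflect reduced growth of mutant yeast versus vehicle-treated controls following compound exposure; the mutations affect DNA damage repair.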

Measured: growth inhibition

C[N+]1(C)CCCC(O)(C(=O)c2ccccc2)C1 (stereo unspecified)
inactive: [1] -5.2% | [2] -10.3% | [3] -14.3% | [4] 6.6% | [5] -2.4% | [6] 17.1%

CCCCCCCCCCCCCCCCCCn1cnc2c(=S)nc[nH]c21
inactive: [1] -37.5% | [2] -2.2% | [3] -0.75% | [4] -20.5% | [5] 0.5% | [6] -34.1%

CCC(CC)(CO)CO
inactive: [1] 8.75% | [2] -5.75% | [3] -4.3% | [4] 16.1% | [5] -0.55% | [6] -1.55%

CCCC(=O)OC1=CC(=O)c2ccccc2C1=O
inactive: [1] 22.9% | [2] 16.6% | [3] 29.1% | [4] 26.5% | [5] -10.2% | [6] 6.3%

COc1cc(-c2ccc(N=C=O)c(OC)c2)ccc1N=C=O
inactive: [1] -4% | [2] -27.4% | [3] 9.8% | [4] -5.7% | [5] 29.9% | [6] -8.15%

COc1ccc(CCn2nnc3ccccc3c2=O)cc1OC
inactive: [1] -4.1% | [2] -33.1% | [3] -10.1% | [4] 16.6% | [5] -28.4% | [6] -11.5%

COC(=O)CNC(=O)C(Cc1ccccc1)NC(=O)OCc1ccccc1 (stereo unspecified)
inactive: [1] -4.95% | [2] -3.75% | [3] -1.55% | [4] 1.9% | [5] 15.8% | [6] -3.3%

CCC(=O)NN1C(=O)c2ccccc2C1=O
inactive: [1] -13.8% | [2] -15.4% | [3] -23.4% | [4] -13.2% | [5] -16.5% | [6] -10.2%

CC1CCC(C(C)(C)c2ccccc2)C(=O)C1 (stereo unspecified)
inactive: [1] 12.1% | [2] -17.6% | [3] -9.4% | [4] 19.4% | [5] -19% | [6] 15.4%

Cc1nc(-c2nc(C)c(C(=O)NNC(=O)C[n+]3ccccc3)s2)sc1C(=O)NNC(=O)C[n+]1ccccc1
inactive: [1] 21.9% | [2] 10.6% | [3] 52% | [4] -20.9% | [5] 0.2% | [6] 14.4%

COC1(OC)CCC(OC)(OC)C(OC)(OC)C1(OC)OC
inactive: [1] 4.75% | [2] 8.1% | [3] 11.7% | [4] -4.2% | [5] -16.2% | [6] 2.75%

CC1=C(O)C(=O)C2C(=O)C1C(C)C2c1ccccc1 (stereo unspecified)
inactive: [1] -5.45% | [2] 3.05% | [3] -32.2% | [4] -7.6% | [5] -11.6% | [6] -13.9%

CC1CN(CC2COc3ccccc3O2)C(C)CN1 (stereo unspecified)
inactive: [1] 61.8% | [2] 17.4% | [3] 57.2% | [4] 58.5% | [5] 53.4% | [6] 34.2%

COc1cc(N)c2c(c1)SC(c1ccccc1)C(=O)N2 (stereo unspecified)
inactive: [1] -23.6% | [2] 4.25% | [3] 1% | [4] 14.1% | [5] 32.6% | [6] 15.7%

CS(=O)(=O)OCCCCOS(=O)(=O)CF
inactive: [1] -36.9% | [2] -35% | [3] -31.4% | [4] -14.2% | [5] -8.7% | [6] -20%

Cc1c(Cl)ccc2c1NC(=O)C2(O)C1Cc2ccccc2C1=O (stereo unspecified)
inactive: [1] 44.5% | [2] 21.1% | [3] 37.5% | [4] 34% | [5] 15.1% | [6] 28%

CCOC(=O)N(C)N=NCCCl
inactive: [1] 15.2% | [2] 2.2% | [3] -5.05% | [4] -26.9% | [5] 8.2% | [6] -4.9%

COC(=O)c1cc(-c2cccnc2)[nH]c(=O)c1C#N
inactive: [1] -5.4% | [2] -36.6% | [3] -39.9% | [4] -15.7% | [5] -9.7% | [6] -14.2%

CNC(=O)c1ccccc1S(=O)Cc1ccc(Br)cc1 (stereo unspecified)
inactive: [1] -19.1% | [2] -30.2% | [3] -17.6% | [4] 8.35% | [5] 22.7% | [6] -0.95%

CCOC(=O)CC(=O)CC
inactive: [1] 8.5% | [2] -16.6% | [3] -18.8% | [4] 7.55% | [5] -6.45% | [6] 3.25%

CCC(O)C(O)(c1ccccc1)c1ccccc1 (stereo unspecified)
inactive: [1] 4.05% | [2] 8% | [3] -8.8% | [4] -2.75% | [5] -1.2% | [6] -6.7%
